In publication PMC5540273 (PLoS ONE, 2017):

Tests used:
Details in all cases: concentration: 1 μM, replicates: in singlicate; n = 1
CSF1R-autoinhibited = test system: CSF1R-autoinhibited
CSF1R = test system: CSF1R
CSK = test system: CSK
CSNK1A1L = test system: CSNK1A1L
CSNK1A1 = test system: CSNK1A1
CSNK1D = test system: CSNK1D
CSNK1E = test system: CSNK1E
CSNK1G1 = test system: CSNK1G1
CSNK1G2 = test system: CSNK1G2
CSNK1G3 = test system: CSNK1G3
CSNK2A1 = test system: CSNK2A1
CSNK2A2 = test system: CSNK2A2
CTK = test system: T1, CTK
T1 construct: gene MATK

DAPK1 = test system: DAPK1
DAPK2 = test system: DAPK2
DAPK3 = test system: DAPK3
DCAMKL1 = test system: T2, DCAMKL1
T2 construct: gene DCLK1

DCAMKL2 = test system: T3, DCAMKL2
T3 construct: gene DCLK2

DCAMKL3 = test system: T4, DCAMKL3
T4 construct: gene DCLK3

DDR1 = test system: DDR1
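Further: KINOMEscan kinase panel screen.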

Row | SMILES | %Inh (CSF1R-autoinhibited) | %Inh (CSF1R) | %Inh (CSK) | %Inh (CSNK1A1L) | %Inh (CSNK1A1) | %Inh (CSNK1D) | %Inh (CSNK1E) | %Inh (CSNK1G1) | %Inh (CSNK1G2) | %Inh (CSNK1G3) | %Inh (CSNK2A1) | %Inh (CSNK2A2) | %Inh (CTK) | %Inh (DAPK1) | %Inh (DAPK2) | %Inh (DAPK3) | %Inh (DCAMKL1) | %Inh (DCAMKL2) | %Inh (DCAMKL3) | %Inh (DDR1)
1 | O=C(CCO)NCCn1ccc2ncnc(Nc3ccc(Oc4cccc(C(F)(F)F)c4)c(Cl)c3)c21 | 0% | 0% | 3% | 0% | 0% | 0% | 0% | 0% | 0% | 0% | 0% | 0% | 0% | 11% | 0% | 0% | 39% | 0% | 0% | 0%
2 | Fc1cccc(COc2ccc(Nc3ncnc4cc[nH]c34)cc2Cl)c1 | 0% | 6% | 24% | 6% | 2% | 0% | 10% | 18% | 18% | 4% | 36% | 22% | 53% | 20% | 45% | 22% | 29% | 8% | 8% | 9%
3 | Cl.c1ccc(Cn2ncc3cc(Nc4ncnc5ccccc45)ccc32)cc1 [GW273749] | 0% | 22% | 38% | 12% | 0% | 15% | 42% | 12% | 0% | 30% | 4% | 13% | 0% | 5% | 0% | 4% | 9% | 0% | 0% | 3%
4 | Cn1ccc2ncnc(Oc3ccc(NC(=O)Nc4cccnc4)c(Cl)c3)c21 | 0% | 82% | 0% | 10% | 8% | 0% | 0% | 0% | 5% | 0% | 0% | 19% | 21% | 7% | 0% | 0% | 11% | 0% | 0% | 99.3%
5 | CC(C)N1CCC(n2cnc(-c3ccc(F)cc3)c2-c2ccnc(N)n2)CC1 [SB-223132] | 0% | 0% | 0% | 31% | 93.1% | 96.4% | 98.8% | 2% | 3% | 6% | 0% | 0% | 0% | 26% | 0% | 17% | 22% | 4% | 20% | 46%
6 | Cn1cc(-c2ccc3c(c2)CCN3C(=O)Cc2cccc(C(F)(F)F)c2)c2c(N)ncnc21 [GSK2606414] | 0% | 6% | 0% | 14% | 0% | 8% | 0% | 0% | 0% | 17% | 1% | 1% | 18% | 3% | 0% | 89% | 8% | 0% | 0% | 99.7%
7 | Nc1nccc2scc(-c3ccc4c(c3)CCN4C(=O)Cc3cc(F)ccc3F)c12 [GSK2587663] | 0% | 67% | 0% | 1% | 0% | 14% | 62% | 0% | 0% | 10% | 0% | 7% | 0% | 27% | 2% | 7% | 14% | 8% | 11% | 10%
8 | COC(=O)c1c(-c2ccccc2)c2cc(Cl)ccc2c(=O)n1Cc1ccc(S(C)(=O)=O)cc1 | 6% | 23% | 0% | 0% | 21% | 0% | 3% | 100% | 0% | 0% | 3% | 35% | 3% | 21% | 0% | 0% | 5% | 1% | 4% | 51%
9 | O=C(c1ccc(-c2cc(-c3c[nH]nc3-c3ccccn3)ccn2)cc1)N1CCCC1 [GW792479] | 0% | 0% | 17% | 0% | 59% | 49% | 30% | 9% | 9% | 0% | 0% | 0% | 0% | 0% | 33% | 85% | 19% | 10% | 0% | 0%
10 | FC(F)(F)c1ccc(-c2cc(-c3c[nH]nc3-c3ccccn3)ccn2)cc1 [GW599550] | 33% | 0% | 0% | 0% | 0% | 48% | 45% | 10% | 13% | 13% | 0% | 30% | 0% | 9% | 16% | 99.2% | 10% | 16% | 0% | 0%
11 | Nc1n[nH]c2nnc(-c3ccccc3)cc12 [SB-517389] | 0% | 18% | 0% | 10% | 0% | 6% | 28% | 7% | 0% | 17% | 0% | 16% | 0% | 28% | 0% | 17% | 11% | 0% | 29% | 9%
12 | Clc1cc(Nc2ncnc3cc[nH]c23)ccc1OCc1ccccn1 | 0% | 7% | 17% | 1% | 14% | 4% | 4% | 2% | 11% | 0% | 41% | 31% | 56% | 25% | 0% | 0% | 26% | 21% | 6% | 14%
13 | Clc1ccc(-c2cc(-c3c[nH]nc3-c3ccccn3)ccn2)cc1 [GW681251] | 0% | 8% | 0% | 1% | 18% | 42% | 33% | 0% | 0% | 0% | 0% | 21% | 0% | 0% | 0% | 30% | 0% | 0% | 0% | 73%
14 | Clc1cccc(-c2nc(Nc3ccncc3)c3ccccc3n2)c1 [GW873004] | 0% | 0% | 0% | 7% | 29% | 12% | 23% | 3% | 10% | 18% | 0% | 14% | 0% | 0% | 0% | 11% | 13% | 0% | 41% | 79%
15 | COC(=O)c1cccc(NC(=O)NCCNc2ccnc(Nc3ccc(F)cc3)n2)c1 [GSK1379883] | 0% | 14% | 0% | 4% | 0% | 3% | 29% | 0% | 0% | 25% | 0% | 23% | 0% | 0% | 0% | 13% | 88% | 0% | 24% | 0%
16 | Cc1ccc(O)cc1Nc1cc(C(F)(F)F)nc2ccc(-c3ccncc3)cc12 [GW630823] | 0% | 3% | 0% | 23% | 4% | 15% | 0% | 6% | 1% | 5% | 0% | 2% | 2% | 16% | 17% | 11% | 25% | 0% | 15% | 40%
17 | Cn1ccc2ncnc(Nc3ccc(Oc4cccc(Cl)c4)c(Cl)c3)c21 | 1% | 17% | 46% | 16% | 14% | 10% | 0% | 6% | 0% | 0% | 0% | 39% | 45% | 18% | 0% | 0% | 43% | 5% | 0% | 0%
18 | CCCc1ccc(S(=O)(=O)NC2CCN(c3ccnc(Nc4ccc(OC)cc4)n3)C2)cc1 (stereo not shown) [GSK1379737] | 23% | 10% | 0% | 7% | 0% | 14% | 19% | 0% | 0% | 21% | 0% | 0% | 0% | 0% | 0% | 14% | 7% | 0% | 0% | 15%
19 | FC(F)(F)c1cc(Nc2nccc(-c3c(-c4ccc(Cl)cc4)nn4ncccc34)n2)ccc1Cl [GW829351] | 0% | 0% | 0% | 0% | 0% | 81% | 79% | 0% | 0% | 0% | 0% | 11% | 14% | 0% | 0% | 12% | 0% | 0% | 0% | 78%
20 | CS(=O)(=O)CCNCc1ccc(-c2ccc3ncnc(Nc4ccc(OCc5ccccc5)c(Cl)c4)c3c2)o1.Cl [GW574783] | 7% | 0% | 0% | 20% | 0% | 15% | 10% | 0% | 0% | 6% | 3% | 5% | 0% | 0% | 0% | 0% | 0% | 0% | 4% | 10%
